The source of these data is PubChem BioAssay.

For some of these results: Measured potencies and affinities stand elsewhere. Active and inactive are the calls of the source.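 Rule for the calls, unless noted: active = compound raising the membrane signal above positive-control mean plus 3 SD in both repeats, and a primary screen hit; inactive = the rest.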

The test system of test [1] is TRPC4 beta (transient receptor potential cation channel C4), mouse. The experiment in a line: TRPC4 cation channel opening, retest – cell-based, Fluo4 calcium, HEK293 TRPC4beta/mu-opioid, duplicates, 10 µM, confirmation (AID 2426;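 active = fluorescence ratio normalized to control raised more than 50% in primary screen plus both repeat runs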). As to conditions: Fluo4 calcium fluorescence, at 10 µM; active compounds read high.
The subject of test [2] is transient receptor potential cation channel C4 beta (TRPC4), mouse. The experiment in a line: TRPC4 cation channel opening, second retest – cell-based, second round, Fluo4, HEK293 TRPC4beta/mu-opioid, 1 µM, confirmation (AID 2461;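 active = primary screen active and over 50% activation in each of two duplicate runs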). As to conditions: Fluo4 calcium fluorescence, at 1 µM; active compounds read high.
Test [3] deals with TRPC4 (transient receptor potential cation channel C4 beta), mouse. The experiment in a line: potentiation of DAMGO EC20 TRPC4 response – cell-based, second round, Fluo-4, HEK293 TRPC4beta/mu-opioid, 1 µM, confirmation (AID 2554;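 active = primary screen hit whose fluorescence ratio, in both repeats, exceeds the weak agonist control mean by 3 SD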). Conditions: DAMGO EC20, Fluo-4 calcium flux, at 1 µM; active compounds read high. In general terms: Calcium flux is commonly read through the fluorescence of an indicator in the cells.

The test system of test [4] is TRPC4 beta (transient receptor potential cation channel C4), mouse. The experiment in a line: potentiation of DAMGO EC20 TRPC4 response – cell-based, Fluo-4, HEK293 TRPC4beta/mu-opioid, confirmation (AID 2555;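 active = primary screen hit whose calcium fluorescence ratio, in both repeats, exceeds the weak agonist control mean by 3 SD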). As to conditions: DAMGO EC20, Fluo-4 calcium flux, at 10 µM; active compounds read high.
Test [5] has as its target Short transient receptor potential channel 4 (Mus musculus) (UniProt Q9QUQ5). The experiment in a line: blockers of DAMGO-evoked TRPC4 calcium flux – cell-based, Fluo4, HEK293 TRPC4beta/mu-opioid, confirmation (AID 2636;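 active = calcium signal cut by more than 3 SD below the full-agonist control yet still positive, in both repeats and the earlier primary screen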). Conditions: at 10 µM; active compounds read high.
Test [6] shares this target. The experiment in a line: blockers of DAMGO-evoked TRPC4 calcium flux – cell-based, second round, Fluo4, HEK293 TRPC4beta/mu-opioid, 1 µM, confirmation (AID 2637;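 active = calcium signal ratio cut to more than 3 SD under the fully stimulated control mean yet still positive, in both repeats and the primary screen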;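 for inhibition: percent of integrated ratio relative to wells lacking test compound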). Conditions: at 1 µM; active compounds read high.
Test [7] has the same target. The experiment in a line: calcium entry via TRPC4 opening agents – cell-based, HEK293 TRPC4/mu-opioid, Fluo-4 calcium, dose response (AID 434937;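 active = primary screen activator hit with a dose response curve and TRPC4 channel activation at any tested dose; inactive = no activation, no dose response, or not a primary hit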).
The target is the same in test [8]. The experiment in a line: potentiation of DAMGO-evoked TRPC4 calcium signal – cell-based, HEK293 TRPC4/mu-opioid, Fluo-4 calcium, EC20 DAMGO, dose response (AID 434941;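 active = earlier screen potentiator hit that boosts the TRPC4 ion channel at some dose, with a dose response; inactive = no potentiation, no dose response, or not a prior hit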;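 note: calcium entry triggered by an EC20 dose of DAMGO at the co-expressed mu-opioid receptor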).
Test [9] has the same target. The experiment in a line: block of DAMGO-driven TRPC4 calcium entry – cell-based, HEK293 TRPC4/mu-opioid, Fluo-4 calcium, dose response (AID 434942;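 active = primary screen inhibitor hit that blocks the TRPC4 channel at some tested dose, yielding a dose curve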).
Test [10] addresses Short transient receptor potential channel 6 (Mus musculus) (UniProt Q61143). The experiment in a line: TRPC6 blockade by TRPC4 inhibitor hits – cell-based, HEK293, membrane potential dye, duplicate, selectivity assay for TRPC4 inhibitor project, confirmation (AID 434948;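 active = active in primary screen and both duplicates, each dropping signal beyond three positive-control SD with fluorescence still positive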). As to conditions: HEK293 TRPC6, membrane potential dye fluorescence, at 10 µM; inhibition: active compounds read high, stimulated with maximal-effect acetylcholine unless noted; outcome: stimulated with maximal-effect acetylcholine unless noted.

For test [11] the target is unchanged. The experiment in a line: TRPC6 opening by TRPC4 activator hits – cell-based, HEK293, membrane potential dye, duplicate, selectivity assay for TRPC4 activator project, confirmation (AID 434950;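 active = membrane potential signal rise above negative control mean plus 3 SD in both duplicates, also active in the earlier TRPC4 screen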). Conditions: HEK293 TRPC6, membrane potential fluorescence, at 10 µM; activation: active compounds read high; outcome: activation.
The target is the same in test [12]. The experiment in a line: positive modulators of mouse TRPC6 channel – HEK293 cells, membrane potential dye, duplicate, selectivity assay for TRPC4 potentiator project, confirmation (AID 434952). As to conditions: HEK293 TRPC6, membrane potential dye fluorescence, at 10 µM; maximal acetylcholine added after compound unless noted.
The target in test [13] is Short transient receptor potential channel 4 (Mus musculus) (UniProt Q9QUQ5). The experiment in a line: calcium flux activators in TRPC4/5HT1a cells, counter-screen for TRPC4 activator project, cell-based, second counter screen, HEK293 TRPC4/5HT1a, Fluo-4 (AID 434977;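 active = calcium signal rise above buffer-control mean plus 5 SD in both duplicates, and also a hit in the primary screen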). Conditions: Fluo-4 calcium flux, at 10 µM; active compounds read high.
Test [14] is described as follows: serotonin-gated TRPC4 signal block – cell-based, second counter screen, HEK293 TRPC4/5HT1a, Fluo-4, counter-screen for TRPC4 inhibitor project, confirmation (AID 434978;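 active = primary screen active whose calcium signal fell more than 3 SD beyond the full-serotonin control mean in both duplicate plates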;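 for outcome: serotonin given first at submaximal then at maximal dose after compound preincubation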). As to conditions: Fluo-4 calcium flux, at 10 µM; inhibition: active compounds read high, serotonin added to trigger calcium flux unless noted; outcome: serotonin added to trigger calcium flux unless noted. In general terms: Counterscreens check selectivity or assay interference.

In test [15] the test system is TRPC4 (mouse), co-expressed with 5HT1a in HEK293. The experiment in a line: enhancement of serotonin-evoked TRPC4 response – cell-based, second counter screen, HEK293 TRPC4/5HT1a, Fluo-4, counter-screen for TRPC4 potentiator project, confirmation (AID 434979;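 active = signal rise over 3 SD above mean of control wells given weak agonist, in both repeats and first screen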). Conditions: Fluo-4 calcium flux, at 10 µM; outcome: serotonin added at its EC20 dose unless noted; potentiation: active compounds read high, serotonin added at its EC20 dose unless noted.

Test [16] can be described thus: nonspecific calcium rise without TRPC4 – cell-based, HEK293 mu-opioid receptor line, counter-screen for TRPC4 activator project, confirmation (AID 449723;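 active = hit in primary screen, with calcium signal over 5 SD above buffer well mean in both duplicates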;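 note: counter screen cells carry the mu-opioid receptor alone and lack TRPC4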). As to conditions: HEK293 mu-opioid cells, Fluo-4 calcium fluorescence, at 10 µM; active compounds read high.
Test [17] is described as follows: nonspecific potentiation of DAMGO calcium response – cell-based, HEK293 mu-opioid receptor line, counter-screen for TRPC4 allosteric potentiator project, confirmation (AID 449724;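 active = calcium signal rise more than 3 SD above the low-dose agonist control mean, in both duplicate plates and the primary screen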;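 note: HEK293 cells carrying mu-opioid receptor only with no TRPC4 channel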). Conditions: HEK293 mu-opioid receptor cells, Fluo-4 calcium flux, at 10 µM; compound added before EC20 DAMGO stimulus unless noted.

Broadly, the inhibition is the change of the read-out against control, counted positive when it falls.

Chain of Short transient receptor potential channel 6 (Mus musculus) (Q61143 whole entry, looked up): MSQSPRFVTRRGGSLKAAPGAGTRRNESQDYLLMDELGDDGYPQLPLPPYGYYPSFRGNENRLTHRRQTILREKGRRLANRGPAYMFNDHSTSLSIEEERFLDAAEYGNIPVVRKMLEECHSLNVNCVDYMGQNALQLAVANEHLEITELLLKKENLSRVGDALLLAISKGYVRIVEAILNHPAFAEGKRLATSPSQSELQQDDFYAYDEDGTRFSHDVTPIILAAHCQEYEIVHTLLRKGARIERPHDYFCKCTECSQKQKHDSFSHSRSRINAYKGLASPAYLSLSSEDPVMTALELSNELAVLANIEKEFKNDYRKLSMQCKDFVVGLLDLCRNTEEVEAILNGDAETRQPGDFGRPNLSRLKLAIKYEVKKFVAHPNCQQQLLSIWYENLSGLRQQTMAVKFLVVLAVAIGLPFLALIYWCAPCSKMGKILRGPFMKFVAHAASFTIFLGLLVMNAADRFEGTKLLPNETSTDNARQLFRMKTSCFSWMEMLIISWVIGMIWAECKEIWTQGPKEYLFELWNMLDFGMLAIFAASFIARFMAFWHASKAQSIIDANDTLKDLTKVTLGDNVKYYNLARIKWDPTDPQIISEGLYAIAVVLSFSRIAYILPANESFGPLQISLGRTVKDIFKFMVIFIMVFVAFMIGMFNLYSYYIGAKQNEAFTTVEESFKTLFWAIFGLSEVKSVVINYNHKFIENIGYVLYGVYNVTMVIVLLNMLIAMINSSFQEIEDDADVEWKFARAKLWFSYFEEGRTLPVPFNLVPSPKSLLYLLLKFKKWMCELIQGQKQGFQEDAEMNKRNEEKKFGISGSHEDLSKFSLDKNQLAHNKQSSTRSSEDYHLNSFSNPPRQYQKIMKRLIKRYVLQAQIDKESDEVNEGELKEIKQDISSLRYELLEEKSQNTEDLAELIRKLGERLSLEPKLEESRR
Chain of Short transient receptor potential channel 4 (Mus musculus) (Q9QUQ5 whole entry, looked up): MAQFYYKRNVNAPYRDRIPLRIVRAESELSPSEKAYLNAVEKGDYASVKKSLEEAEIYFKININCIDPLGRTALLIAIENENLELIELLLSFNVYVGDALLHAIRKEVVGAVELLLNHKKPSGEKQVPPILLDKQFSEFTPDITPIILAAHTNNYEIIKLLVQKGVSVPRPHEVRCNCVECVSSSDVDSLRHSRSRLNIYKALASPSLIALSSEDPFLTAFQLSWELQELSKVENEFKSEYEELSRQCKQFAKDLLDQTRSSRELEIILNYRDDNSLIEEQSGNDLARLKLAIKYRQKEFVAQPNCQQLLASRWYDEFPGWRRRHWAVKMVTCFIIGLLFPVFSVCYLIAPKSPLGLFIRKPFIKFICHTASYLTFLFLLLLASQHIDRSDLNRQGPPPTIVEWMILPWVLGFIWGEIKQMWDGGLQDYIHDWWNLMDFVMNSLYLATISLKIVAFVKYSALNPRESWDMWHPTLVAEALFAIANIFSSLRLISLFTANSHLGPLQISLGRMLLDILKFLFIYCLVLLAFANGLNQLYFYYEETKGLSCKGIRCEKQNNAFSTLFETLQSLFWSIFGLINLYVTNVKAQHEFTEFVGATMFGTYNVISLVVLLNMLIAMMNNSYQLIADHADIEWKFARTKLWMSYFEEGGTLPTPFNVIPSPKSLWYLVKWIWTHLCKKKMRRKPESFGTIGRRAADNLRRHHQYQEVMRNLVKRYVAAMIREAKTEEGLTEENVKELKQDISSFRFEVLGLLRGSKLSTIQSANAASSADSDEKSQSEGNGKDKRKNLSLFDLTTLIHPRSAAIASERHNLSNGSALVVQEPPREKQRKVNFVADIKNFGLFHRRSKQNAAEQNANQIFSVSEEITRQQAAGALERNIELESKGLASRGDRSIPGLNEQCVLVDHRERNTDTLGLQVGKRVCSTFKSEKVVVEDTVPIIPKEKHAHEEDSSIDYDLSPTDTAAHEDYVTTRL

As to `Nc1ccccc1-[n+]1c(-c2ccccc2)cc(-c2ccccc2)cc1-c1ccccc1`, the outcome in test [1], in test [2], in [4], in test [5], in test [6] and in test [7] was inactive. Besides, the outcome in test [8], in test [9], in test [10], in [11], in [12] and in test [13] was inactive. Also, the result in test [14], in test [16] and in test [17] was inactive. Also, the values for the potentiation in test [3] and in [15] were 27% (active) and 20.7% (active), respectively.

For `CCN1CC2C3CCC(C)(O3)C2C1` (centres undefined), the outcome in test [1], in test [2], in test [3], in test [4], in [5] and in test [6] was inactive. In addition, the result in [7], in test [8], in test [9], in test [10], in test [11] and in [12] was inactive. Further, the result in test [13], in test [14], in [15], in [16] and in test [17] was inactive.

Consider `Cc1cccc(N=Cc2c(O)n(-c3ccccc3C)c(=O)[nH]c2=O)c1`, for which the outcome in test [1], in test [2], in test [3], in [5], in test [6] and in test [7] was inactive. The outcome in [8], in test [9], in [11], in test [13] and in test [16] was inactive. The potentiation in [4] was 28% (active); in [15] it was 32.1% [active compounds read high] (active). For the same compound, the outcome in test [10], in test [12], in [14] and in test [17] was “inactive [setting not given]” throughout.

For `Cc1ccc(-c2nc(N(C)C3CCN(C)CC3)c3ccccc3n2)cc1`, the outcome in [1], in test [2], in test [5], in test [6], in [7] and in [8] was inactive. The outcome in [9], in test [10], in test [11], in test [12], in test [13] and in test [14] was inactive. The outcome in test [16] and in [17] was inactive. For the same compound, the potentiation in [3] was 14% (active); in test [4], 24% (active); in [15] it was 34.7% (active).

`CCC1=Nc2cc(C(=O)N3CCC4(CC3)OCCO4)ccc2Sc2ccc(Br)cc21`: the outcome in test [1], in test [2], in [3], in test [4], in test [5] and in [6] was inactive. In addition, the result in test [7], in test [8], in test [9], in test [11], in [13] and in test [16] was inactive. Besides, the outcome in test [10], in test [12], in test [14], in test [15] and in [17] was “inactive [setting not given]” in each case.

With `CCOc1c(Cl)cc(CNC(C)C(O)c2ccccc2)cc1OC` (centres undefined), the result in test [1], in [2], in test [3], in test [4], in test [6] and in test [7] was inactive. The outcome in test [8], in [10], in [11], in [12], in test [13] and in test [14] was inactive. Further, the result in [15], in test [16] and in test [17] was inactive. Moreover, the inhibition in test [5] is 99% (active).

In the case of `CCc1nccc2c1[nH]c1ccccc12`, the result in test [1], in test [2], in [3], in test [4], in [7] and in test [8] was inactive. Moreover, the outcome in test [10], in test [11], in test [12], in test [13], in test [15] and in [16] was inactive. Besides, the result in test [17] was inactive. Besides, the inhibition in test [5] is 93% (active); in test [6] it was 63% (active); in [14], 9.99% (active).

In the case of `O=C(c1cccc(C(F)(F)F)c1)C1CCCN(Cc2ccccc2O)C1` (centres undefined), the outcome in test [1], in test [2], in test [3], in [4], in test [6] and in test [7] was inactive. In addition, the outcome in test [8], in test [10], in test [11], in test [12], in test [13] and in test [15] was inactive. The outcome in test [16] and in [17] was inactive. Further, the results for the inhibition in [5] and in test [14] were 87% (active) and 24.6% (active), respectively.

As for `CC(C)CN(CC(C)C)c1ccc(C=C2C(=O)NC(=S)NC2=O)cc1[N+](=O)[O-]`, the result in [1], in test [2], in [3], in [4], in test [7] and in test [8] was inactive. The call in test [11], in test [13] and in test [16] was inactive. The inhibition in test [5] was 98% (active); in [6], 52% (active); in test [14], 8.19% [active compounds read high] (active). The outcome in [10], in [12], in [15] and in test [17] was “inactive [setting not given]” in each case.

As to `COc1ccc(OC)c(CN2CCCC(C(=O)c3sccc3C)C2)c1` (centres undefined), the result in [1], in [2], in test [3], in [4], in test [7] and in test [8] was inactive. The outcome in [10], in test [11], in test [12], in test [13], in test [15] and in test [16] was inactive. Further, in [17], the result was inactive. Further, the inhibition was 97% (active) in test [5], 50% (active) in test [6] and 25.9% (active) in test [14].

For the compound `COc1ccc(OC)c(N2Cc3ccccc3C2=N)c1`, the outcome in test [1], in test [2], in [3], in test [4], in test [7] and in test [8] was inactive. Further, the outcome in test [10], in [11], in test [12], in [13], in [15] and in [16] was inactive. For the same compound, in test [17], the outcome was inactive. For the same compound, the inhibition in test [5] is 96% (active); in test [6], 56% (active); in test [14], 21.8% (active).

Turning to `Cc1ccc(CN2C3CCCC2CC(NC(=S)NCc2ccccc2)C3)cc1` (centres undefined), the result in test [1], in test [2], in test [3], in test [4], in test [6] and in [7] was inactive. Besides, the result in test [8], in test [10], in test [11], in [12], in test [13] and in test [15] was inactive. Besides, the outcome in test [16] and in [17] was inactive. The inhibition in [5] is 88% (active); in test [14], 36.3% (active).

With `COc1ccc(CN2CCCC(C(=O)c3sccc3C)C2)cc1O` (centres undefined), the outcome in test [1], in test [2], in test [3], in test [4], in test [6] and in test [7] was inactive. In addition, the outcome in [8], in test [10], in [11], in test [12], in test [13] and in test [15] was inactive. Moreover, the outcome in test [16] and in test [17] was inactive. Also, the inhibition is 90% (active) in test [5] and 21.3% (active) in test [14].

Turning to `O=C(CN1CCCC1)Nc1ccc(Cl)cc1C(=O)c1ccccc1`, the result in test [1], in test [2], in test [3], in [4], in test [6] and in test [7] was inactive. Further, the result in test [8], in [10], in test [11], in test [12], in [13] and in [15] was inactive. The result in test [16] and in test [17] was inactive. Moreover, the inhibition in [5] is 90% (active); in test [14], 21.8% (active).
